Test results as given in PubChem BioAssay AID432 (Sanford-Burnham Center for Chemical Genomics, 2006).
About 15 (0.02%) of roughly 64,000 compounds were called active. No rule for the calls is given here. These entries were drawn from the full list. Measured potencies and affinities stand elsewhere.

target: Bcl-2-related protein A1 (Mus musculus) (UniProt Q07440); test: displacement of Bid BH3 peptide from Bfl-1 – biochemical, fluorescence polarization, FITC-Bid, mouse, primary screen (AID 432); conditions: at 20 µM, stronger effect = higher value
Sequence (Q07440 whole entry, looked up): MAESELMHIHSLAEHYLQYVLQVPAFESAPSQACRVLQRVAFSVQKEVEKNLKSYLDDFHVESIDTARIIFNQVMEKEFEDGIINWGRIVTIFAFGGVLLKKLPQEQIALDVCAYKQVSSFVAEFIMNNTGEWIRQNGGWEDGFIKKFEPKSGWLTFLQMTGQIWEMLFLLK

displacement, inactive:
COC(=O)C(C)n1cnc2c(cnn2-c2ccc(Cl)cc2)c1=O (stereo not drawn) 1.6%
CCCCCNC(=O)C(C#N)c1nc2ccccc2nc1N1CCCC1 (stereo not drawn) 34.3%
Cn1c(SCc2ccccc2Cl)nnc1-c1cnccn1 -5.3%
COc1ccccc1OC(=O)c1ccc(SC)cc1OC -2.3%
Cc1cc(OCC(=O)Nc2cc(-c3nn4c(C)nnc4s3)ccc2C)ccc1Cl 10%
O=C1c2ccccc2C(Nc2ccc(S(=O)(=O)N3CCOCC3)cc2)N1c1cccnc1 (stereo not drawn) 8.2%
N#CC1=C(N)OC2=C(C(=O)CCC2)C1c1ccsc1 (stereo not drawn) -2.3%
Cc1csc2ncc(C(=O)Nc3cccc(C(F)(F)F)c3)c(=O)n12 -2%
Cc1ccc(-n2cccc2C(=S)N=P(N(C)C)(N(C)C)N(C)C)cc1 22.3%
Cc1ccccc1OCC(=O)NCCN(C)C -12%
CCCN1Cc2cccc(C(=O)Nc3ccc4c(c3)OCO4)c2C1=O -7.1%
COc1ccc(CCNC(=O)CSc2nnc(Cn3c(=O)sc4ccccc43)n2C)cc1OC 4.6%
O=C(c1ccc(Br)o1)N(Cc1ccccc1)c1ccccn1 -6.6%
Cn1c(=O)[nH]c(=O)c2c1nc(N1CCN(c3ccccc3)CC1)n2CCSc1ncccn1 4.5%
FC(F)(F)c1cccc(N2CCN(c3ccc4nnc(-c5ccccc5)n4n3)CC2)c1 0.4%
Fc1ccc(-c2nnc3ccc(N4CCCC4)nn23)cc1 -8.2%
COc1ccc2cnn(CCOc3ccccc3)c(=O)c2c1OC -3.4%
CCCn1c(SCC(=O)NCc2ccco2)nc2c1c(=O)n(C)c(=O)n2C -5.1%
CCOC(=O)C(NC(C)=O)(Nc1ccc(S(=O)(=O)Nc2onc(C)c2C)cc1)C(F)(F)F (stereo not drawn) -2.1%
Cc1ccc(Nc2nc(C)cc(C)n2)c(Br)c1 -3.3%
CC(C)(C)NC(=O)NC(=O)COC(=O)C1CC(=O)N(Cc2ccccc2)C1 (stereo not drawn) -5.1%
CCCCCOc1ccc(/C=c2\sc3ncnn3c2=O)cc1 -9%
Cc1csc(NC(=O)CSc2nnc(-c3ccco3)n2C)n1 -7.7%
COC(=O)c1[nH]c2ccc(C)cc2c1NC(=O)CN1CCCCC1C (stereo not drawn) -1.2%
COc1ccccc1CNc1ncnc2c1cnn2-c1ccccc1 -2.9%
CN(C(=O)COC(=O)COc1ccccc1F)C1CCS(=O)(=O)C1 (stereo not drawn) -1.5%
C=CCn1c(C)cc(C(=O)CSc2nnc(NCc3ccccc3)s2)c1C 3.3%
CCOc1ccccc1C(=O)NCc1ccc2c(c1)OCO2 2.9%
COc1ccc(NC(=O)C23CCC(C)(C(=O)C2)C3(C)C)cc1 (stereo not drawn) -1.2%
COC(=O)c1cn(C(=O)OC)c2ccccc12 -6.7%
Oc1ccc(C=Nc2cccc3ncccc23)c(O)c1 4.8%
Nc1ccc2ncccc2c1 -3.5%
CCOc1ccc(-c2nnc3sc(-c4c(OC)cccc4OC)nn23)cc1 7.5%
COc1cccc(OC)c1-c1nn2c(-c3ccco3)nnc2s1 -0.8%
COc1ccc(-c2nnc3sc(-c4ccccc4OC)nn23)cc1 0.2%
COc1cccc(OC)c1-c1nn2c(-c3ccccc3Cl)nnc2s1 -6.5%
CSc1nnc(-c2ccccc2)n1C -1.8%
CCC(=O)N1CCc2cc(S(=O)(=O)CCC(=O)NCc3cccs3)ccc21 3.1%
CC(=O)Nc1ccc(NCC(O)COc2ccccc2)cc1 (stereo not drawn) 9.6%
CC(=O)N1CCc2cc(S(=O)(=O)NCCC(=O)N3CCN(c4ccccn4)CC3)ccc21 0.4%
Cc1cc(=O)n2ncnc2n1COCCO -8.2%
COCC(C)NC(=O)CCS(=O)(=O)c1nc(-c2ccc(OC)cc2)cc(C(F)(F)F)n1 (stereo not drawn) 6.4%
Cc1cc(NC(=O)CCS(=O)(=O)c2nc(-c3ccccc3)cc(C(F)(F)F)n2)no1 -3%
CCOC(=O)c1cnn2c(C)cc(-c3ccc(F)cc3)nc12 -7.8%
CCOC(=O)CCS(=O)(=O)c1nc(-c2ccccc2)cc(C(F)(F)F)n1 37.1%
COc1cc(OC)c(C2Oc3nc(SC)nnc3-c3ccccc3N2C(C)=O)cc1OC (stereo not drawn) 3.4%
CCC(=O)N1c2ccccc2-c2nnc(SC)nc2OC1c1ccc(OC)c(OC)c1 (stereo not drawn) 0.1%
CC(=O)NC1C(=O)N=C(SCC(=O)NCc2ccccc2)NC1=O (stereo not drawn) 1.1%
O=c1n(-c2ccccc2)c(=O)n(Cc2ccccn2)n1Cc1ccccn1 -5.3%
Cc1nc2ccc(S(=O)(=O)Nc3ccccc3C)cc2s1 -3.4%
COc1ccc2c3c(cccc13)OCC2=O 12.2%
COc1ccc(C(C)=O)c2c(O)cccc12 -0.9%
CCn1c(N)c(C(=O)NC)sc1=S -2%
Cc1ccc(-c2nnc(COc3cccc(-n4cnnn4)c3)o2)cc1 -4.7%
C=CCn1cc(C(=O)NCCOC)c(=O)c2cc(S(=O)(=O)N(CC)CC)ccc21 1.1%
O=C(NC1CCCCNC1=O)c1ccc(Cl)cc1 (stereo not drawn) -4%
CC1(C)CC(=O)C(C=NCCN2CCN(C(=O)CC3CCCC3)CC2)=C(O)C1 -1.8%
O=C1CSC(c2cn(-c3ccccc3)nc2-c2cc3ccccc3oc2=O)N1Cc1ccco1 (stereo not drawn) -5.3%
COc1ccc(S(=O)(=O)N[C@@H](CC(C)C)C(=O)O)cc1 -6%
Cc1nc2c(c(=O)n1Cc1ccccc1Cl)c1nc3ccccc3nc1n2Cc1ccco1 -10.7%
N#Cc1c(NC(=O)CSc2nc(-c3ccco3)cc(C(F)(F)F)n2)sc2c1CCCC2 -0.1%
COc1ccc(C(=O)N2CCN(c3nnnn3-c3ccccc3)CC2)cc1OC 3.7%
Cc1cc(Nc2c(C)cccc2C)n2nc(C)nc2n1 -2.1%
